Laboratory results as given in PubChem BioAssay (NCATS).
Results filed as inconclusive are left out. Entries that show only a call come without a potency. Active and inactive are the calls of the source. Unless noted, calls come from the whole dose curve; as a rule, active = well fitted cell-killing curve with a large enough effect; inconclusive = small, poorly fitted or top-dose-only effect; inactive = flat fitted curve, though single readings scatter.

Molecular target: Mitogen-activated protein kinase 10 (Mus musculus) (UniProt Q61831)
Experiment: JNK3 AlphaScreen Assay (AID 530; active = well fitted curve in either direction with a large enough effect, not every such curve was filed as active;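 note: kinase came from lysate of stimulated human HepG2 cells; signal reports phosphorylation of biotinylated GST-cJun 1-79 at Ser73 with 10 µM ATP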)
Settings: JNK3 lysate, c-Jun phosphorylation; series mostly up to 57.1 µM
In short: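 Compound titrations were preincubated 15 minutes at room temperature with substrate, antibody and pre-activated JNK3-containing HepG2 lysate. Reactions were started with 10 uM ATP and stopped with EDTA-containing bead buffer for AlphaScreen detection.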

Row | SMILES | outcome
1 | CCN(Cc1ccccc1)c1ccccc1 | inactive
2 | CC(C=O)Cc1ccc(C(C)(C)C)cc1 (stereo not given) | inactive
3 | CC(C)(C)c1ccc(OCC2CO2)cc1 (stereo not given) | inactive
4 | Nc1cc(Cl)c([N+](=O)[O-])cc1O | inactive
5 | OCCO | inactive
6 | CCC(C)=O | inactive
7 | O=CNc1ccccc1 | inactive
8 | Nc1cc([N+](=O)[O-])ccc1C(=O)O | inactive
9 | C=CCCCCCCC=C | inactive
10 | CO[Si](CCCNCCC[Si](OC)(OC)OC)(OC)OC | inactive
11 | COC(=O)CCCC(=O)OC | inactive
12 | CCCCN(CCO)CCCC | inactive
13 | C[C@@H]1CC2(OC3C[C@@]4(C)C5=CC[C@H]6C(C)(C)C(O[C@@H]7OC[C@@H](O)[C@H](O)[C@H]7O)CC[C@@]67C[C@@]57CC[C@]4(C)C31)OC(O)C1(C)OC21 (stereo not given in full) | inactive
14 | CC(C)=CCC/C(C)=C/C=O | inactive

System: not listed separately
Experiment: Cell Viability - N2a (AID 540); note: nearly all actives have a fitted effect of over 45% in size
Settings: N2a mouse neuroblastoma cell viability; activity change, negative = cytotoxicity: at 92.2 µM (top of the series)
In short: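 Mouse neuroblastoma N2a cells, 1500/well, exposed to compounds 40 h at 37 °C in complete medium. Viability measured as cellular ATP by CellTiter-Glo luminescence; AC50 from Hill fits of concentration-response.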

Row | SMILES | activity change, negative = cytotoxicity
15 | CC(C)N(C)C | -3.04% (inactive)
16 | CC(=O)c1cccc([N+](=O)[O-])c1 | 0.298% (inactive)
17 | CC(=O)OCCC(C)C | -1.72% (inactive)
18 | CCN(Cc1ccccc1)c1ccccc1 | 15.1% (inactive)
19 | Cc1ccc(C#N)cc1 | 6% (inactive)
20 | Cc1ccccc1Br | -5.14% (inactive)
21 | O=P(O)(OCc1ccccc1)OCc1ccccc1 | 4.67% (inactive)
22 | C=CCCC | 1.78% (inactive)
23 | CC(C)Nc1ccccc1 | -9.13% (inactive)
24 | Cc1ccc(Br)cc1 | 6.22% (inactive)
25 | S=C([S-])NCCNC(=S)[S-].[Zn+2] | -5.49% (inactive)
26 | CC(C=O)Cc1ccc(C(C)(C)C)cc1 (stereo not given) | -7.79% (inactive)
27 | CCCCCCCN | -10.2% (inactive)
28 | CC(C)C(C)C | 5.14% (inactive)
29 | CC(C)(C)c1ccc(OCC2CO2)cc1 (stereo not given) | -14.9% (inactive)
30 | Cc1ccc2c(c1[N+](=O)[O-])C(=O)c1ccccc1C2=O | 3.24% (inactive)
31 | CCCCCCO | 4.85% (inactive)
32 | O=C(O)c1ccccc1Cl | -6.85% (inactive)
33 | Nc1cc(Cl)c([N+](=O)[O-])cc1O | -99.1% (active)
34 | COCCOC(=O)c1ccccc1C(=O)OCCOC | 4.24% (inactive)

Row | SMILES | activity change, negative = cytotoxicity
35 | OCCO | -12.9% (inactive)
36 | CCC(C)=O | -16.1% (inactive)
37 | Nc1cc(S(=O)(=O)O)ccc1O | -15.5% (inactive)
38 | O=CNc1ccccc1 | 5.69% (inactive)
39 | C=C(C)C(=O)OCC(C)C | 1.04% (inactive)
40 | CC(=O)c1ccc([N+](=O)[O-])cc1 | 0.428% (inactive)
41 | Nc1cc([N+](=O)[O-])ccc1C(=O)O | 7.91% (inactive)
42 | C=CCCCCCCC=C | -4.21% (inactive)
43 | CC(C)CCOC(=O)/C=C/c1ccccc1 | 1.5% (inactive)
44 | ClCCl | -5.52% (inactive)
45 | CO[Si](CCCNCCC[Si](OC)(OC)OC)(OC)OC | -27% (inactive)
46 | Cc1ccc(N(C)C)cc1 | -13.1% (inactive)
47 | COC(=O)CCCC(=O)OC | 3.33% (inactive)
48 | CCCCN(CCO)CCCC | -15.2% (inactive)
49 | CCOC(=O)C(C)C(C)=O (stereo not given) | 0.646% (inactive)
50 | C[C@@H]1CC2(OC3C[C@@]4(C)C5=CC[C@H]6C(C)(C)C(O[C@@H]7OC[C@@H](O)[C@H](O)[C@H]7O)CC[C@@]67C[C@@]57CC[C@]4(C)C31)OC(O)C1(C)OC21 (stereo not given in full) | -8.85% (inactive)
51 | CC(C)(C)OC=O | -8.52% (inactive)
52 | Cc1ccccc1C#N | -9.75% (inactive)
53 | C=Cc1ccccc1C=C | 7.3% (inactive)
54 | CC(C)=CCC/C(C)=C/C=O | -7.95% (inactive)

System: not listed separately
Experiment: Cell Viability - NIH 3T3 (AID 541); note: nearly all actives have a fitted effect of over 25% in size
Settings: NIH 3T3 cell viability, qHTS; activity change, negative = cytotoxicity: at 92.2 µM (top of the series)
In short: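 Mouse NIH 3T3 fibroblasts, 1000 cells/well, rested 5 hr at 37 °C, then exposed to compound for 40 hr at 37 °C in complete medium. Viability read as intracellular ATP by CellTiter-Glo luminescence; AC50 from Hill-equation fits of concentration-response data.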

Row | SMILES | Potency
55 | CC(C)N(C)C | inactive
56 | CC(=O)c1cccc([N+](=O)[O-])c1 | inactive
57 | CC(=O)OCCC(C)C | inactive
58 | CCN(Cc1ccccc1)c1ccccc1 | inactive
59 | Cc1ccc(C#N)cc1 | inactive
60 | Cc1ccccc1Br | inactive
61 | O=P(O)(OCc1ccccc1)OCc1ccccc1 | inactive
62 | C=CCCC | inactive
63 | CC(C)Nc1ccccc1 | inactive
64 | Cc1ccc(Br)cc1 | inactive
65 | S=C([S-])NCCNC(=S)[S-].[Zn+2] | inactive
66 | CC(C=O)Cc1ccc(C(C)(C)C)cc1 (stereo not given) | inactive
67 | CCCCCCCN | inactive
68 | CC(C)C(C)C | inactive
69 | CC(C)(C)c1ccc(OCC2CO2)cc1 (stereo not given) | inactive
70 | Cc1ccc2c(c1[N+](=O)[O-])C(=O)c1ccccc1C2=O | inactive
71 | CCCCCCO | inactive
72 | O=C(O)c1ccccc1Cl | inactive

Row | SMILES | Potency
73 | COCCOC(=O)c1ccccc1C(=O)OCCOC | inactive
74 | OCCO | inactive
75 | CCC(C)=O | inactive
76 | Nc1cc(S(=O)(=O)O)ccc1O | inactive
77 | O=CNc1ccccc1 | inactive
78 | C=C(C)C(=O)OCC(C)C | inactive
79 | CC(=O)c1ccc([N+](=O)[O-])cc1 | inactive
80 | C=CCCCCCCC=C | inactive
81 | CC(C)CCOC(=O)/C=C/c1ccccc1 | inactive
82 | ClCCl | inactive
83 | Cc1ccc(N(C)C)cc1 | inactive
84 | COC(=O)CCCC(=O)OC | inactive
85 | CCCCN(CCO)CCCC | inactive
86 | CCOC(=O)C(C)C(C)=O (stereo not given) | inactive
87 | C[C@@H]1CC2(OC3C[C@@]4(C)C5=CC[C@H]6C(C)(C)C(O[C@@H]7OC[C@@H](O)[C@H](O)[C@H]7O)CC[C@@]67C[C@@]57CC[C@]4(C)C31)OC(O)C1(C)OC21 (stereo not given in full) | inactive
88 | CC(C)(C)OC=O | inactive
89 | Cc1ccccc1C#N | inactive
90 | C=Cc1ccccc1C=C | inactive
